From PubChem
Only some compounds are listed: those with a hit (about 0.45% of all), similar ones and a draw of the others.
Mtb BioA inh = blocks M. tuberculosis BioA enzyme activity | purified M. tuberculosis BioA enzyme, plate reader | inhibition, % at 9.99 µM | 0.096% of 360,000 active; in the data active means inhibition above about 40%; inconclusive means no clear call, values can overlap the other calls
Yp Topo-I inh = inhibitors of Yersinia pestis topoisomerase I | Y. pestis Topo-I cleavage product accumulation, plate reader | activity, % at 10 µM | 0.064% of 360,000 active | AID 504884; in the data active means activity above about 50%, passing the limit was not always enough; inconclusive means no clear call, values can overlap the other calls
TcdB inh = inhibitors of Clostridioides difficile toxin B glycohydrolase; P18177; inhibition, % at 9.99 µM; 0.24% of 350,000 active; TcdB glycohydrolase enzymatic assay, plate reader; in the data active means inhibition above about 10%
Target sequence (P18177 whole entry, looked up): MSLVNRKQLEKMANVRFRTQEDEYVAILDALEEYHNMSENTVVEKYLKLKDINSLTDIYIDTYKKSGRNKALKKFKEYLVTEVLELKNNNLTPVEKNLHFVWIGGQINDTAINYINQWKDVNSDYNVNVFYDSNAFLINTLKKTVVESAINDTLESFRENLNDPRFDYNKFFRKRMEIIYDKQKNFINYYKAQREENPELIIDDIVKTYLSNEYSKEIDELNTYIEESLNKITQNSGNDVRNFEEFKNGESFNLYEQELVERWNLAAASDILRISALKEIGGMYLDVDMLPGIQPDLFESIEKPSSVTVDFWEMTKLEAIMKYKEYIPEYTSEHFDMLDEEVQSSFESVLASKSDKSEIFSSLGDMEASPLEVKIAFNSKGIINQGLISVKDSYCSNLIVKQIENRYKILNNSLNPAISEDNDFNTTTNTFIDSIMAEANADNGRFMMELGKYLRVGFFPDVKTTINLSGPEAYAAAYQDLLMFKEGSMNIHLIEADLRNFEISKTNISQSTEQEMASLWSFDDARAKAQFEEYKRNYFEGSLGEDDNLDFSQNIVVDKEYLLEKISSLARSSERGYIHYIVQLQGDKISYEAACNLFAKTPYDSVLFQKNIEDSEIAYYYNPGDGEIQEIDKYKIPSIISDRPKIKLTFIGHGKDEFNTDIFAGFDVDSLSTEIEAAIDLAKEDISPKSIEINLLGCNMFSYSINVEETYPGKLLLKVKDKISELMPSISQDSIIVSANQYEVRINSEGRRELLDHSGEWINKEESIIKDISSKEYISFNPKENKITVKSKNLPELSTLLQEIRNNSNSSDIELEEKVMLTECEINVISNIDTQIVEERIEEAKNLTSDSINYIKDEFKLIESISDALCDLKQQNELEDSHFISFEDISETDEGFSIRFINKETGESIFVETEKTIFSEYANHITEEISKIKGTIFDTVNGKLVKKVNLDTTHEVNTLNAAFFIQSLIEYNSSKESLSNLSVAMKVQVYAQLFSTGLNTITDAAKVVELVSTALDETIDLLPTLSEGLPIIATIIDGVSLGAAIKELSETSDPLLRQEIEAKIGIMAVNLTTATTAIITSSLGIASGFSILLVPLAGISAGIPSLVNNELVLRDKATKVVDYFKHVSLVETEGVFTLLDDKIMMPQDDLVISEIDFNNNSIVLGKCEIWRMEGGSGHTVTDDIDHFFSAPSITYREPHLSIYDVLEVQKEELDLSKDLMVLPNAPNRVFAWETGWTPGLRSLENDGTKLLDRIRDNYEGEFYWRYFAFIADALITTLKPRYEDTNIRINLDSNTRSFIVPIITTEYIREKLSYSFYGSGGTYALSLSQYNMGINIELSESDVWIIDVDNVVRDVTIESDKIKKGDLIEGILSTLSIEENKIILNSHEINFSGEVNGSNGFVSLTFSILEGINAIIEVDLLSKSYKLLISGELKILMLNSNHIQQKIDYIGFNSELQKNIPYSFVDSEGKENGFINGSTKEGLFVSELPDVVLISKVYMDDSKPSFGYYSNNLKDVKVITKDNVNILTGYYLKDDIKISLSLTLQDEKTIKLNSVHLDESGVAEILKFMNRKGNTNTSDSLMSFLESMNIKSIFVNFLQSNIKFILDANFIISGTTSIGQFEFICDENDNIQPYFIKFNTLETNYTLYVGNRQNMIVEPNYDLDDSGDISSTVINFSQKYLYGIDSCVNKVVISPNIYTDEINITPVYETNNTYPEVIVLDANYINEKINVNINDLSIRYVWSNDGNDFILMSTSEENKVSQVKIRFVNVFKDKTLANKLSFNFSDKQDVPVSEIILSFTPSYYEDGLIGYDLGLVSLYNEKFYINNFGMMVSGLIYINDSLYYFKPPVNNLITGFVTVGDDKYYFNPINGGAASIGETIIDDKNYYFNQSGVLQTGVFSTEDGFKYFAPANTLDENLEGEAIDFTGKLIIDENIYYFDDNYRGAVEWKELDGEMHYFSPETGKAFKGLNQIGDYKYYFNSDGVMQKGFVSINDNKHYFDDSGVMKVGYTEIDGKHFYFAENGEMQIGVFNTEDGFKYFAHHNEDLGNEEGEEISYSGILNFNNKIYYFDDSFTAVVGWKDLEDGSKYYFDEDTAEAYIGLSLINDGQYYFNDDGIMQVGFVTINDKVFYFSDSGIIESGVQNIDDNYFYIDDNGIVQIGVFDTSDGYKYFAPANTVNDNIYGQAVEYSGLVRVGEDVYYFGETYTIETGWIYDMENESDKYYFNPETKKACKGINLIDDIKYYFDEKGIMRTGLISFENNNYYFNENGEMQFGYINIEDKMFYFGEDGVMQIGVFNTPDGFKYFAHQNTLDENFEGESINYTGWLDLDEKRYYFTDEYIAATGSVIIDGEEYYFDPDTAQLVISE
FadD28 binding = M. tuberculosis FadD28 bisubstrate binding inhibition; FadD28 bisubstrate probe binding, fluorescence polarization; inhibition, % at 12.5 µM; 0.22% of 360,000 active; AID 588549; in the data active means inhibition above about 8.5%, passing the limit was not always enough; inconclusive means no clear call, values can overlap the other calls
* marks the source's active call; other numbers are inactive results; ? = inconclusive; · = no result given.

SMILES | Mtb BioA inh | Yp Topo-I inh | TcdB inh | FadD28 binding
NC(=O)Nc1ccc(Nc2ccccc2)cc1 | · | -13 | 15* | -4
COCC(=O)Nc1ccc2c(c1)[C@@H]1C[C@@H](CC(=O)NCc3ccc(Cl)cc3)O[C@H](CO)[C@@H]1O2 | 0 | · | · | ·
CC(=O)c1ccc(NC(=O)Nc2ccc(NS(=O)(=O)c3ccc(C)cc3)cc2)cc1 | · | -12 | · | 11*
CCCCN(CCCC)C(=O)C1(P(=O)(c2ccccc2)c2ccccc2)CCC1 | 2 | 55* | 2 | -12
O=C(O)c1cccc(N/N=C/c2cc(Br)cc(Br)c2O)c1 | 9 | -14 | · | 28*
C[C@@H]1CN([C@@H](C)CO)C(=O)c2cc(NC(=O)CCC(F)(F)F)ccc2O[C@@H](C)CCCCO[C@H]1CN(C)C(=O)Nc1cccc2ccccc12 | -1 | · | · | ·
O=C(Nc1ccc(O)cc1)C1CCCN1S(=O)(=O)c1ccc(F)cc1 (configuration not stated) | -2 | -2 | 10* | 0
N#C/C(=N\Nc1ccc(S(=O)(=O)N2CCc3ccccc32)cc1)C(N)=S | 4 | 0 | 1 | 46*
COc1ccc(CNc2ncnc3c2[nH]c2cc(OC)c(OC)cc23)cc1 | -1 | -24 | -1 | 10*
CCC(=O)Nc1ccc2c(c1)OC[C@H](C)N(C(=O)NC(C)C)C[C@H](C)[C@H](OC)CN(C)C2=O | -1 | · | 13* | ·
CO[C@@H]1CC[C@@H]2CCOc3ccc(C#N)cc3C(=O)N(C)C[C@H](c3ccccc3)CC(=O)N(C)C[C@@H]1O2 | 0 | · | · | ·
CCOc1ccc(CCNC(=O)c2cnccn2)cc1OCC | 19 | -5 | -1 | ·
O=C(Nc1ccc(F)cc1)N1C[C@H]2[C@@H](c3ccccc31)[C@@H](CO)N2C(=O)Cc1ccccc1 | -2 | · | 2 | ·
COc1ccc(NC(=O)N(C)C[C@@H]2Oc3ccc(NC(=O)C4CCCCC4)cc3C(=O)N([C@@H](C)CO)C[C@H]2C)cc1 | -1 | · | 0 | ·
COc1cc(C=C2CN(C)C(=O)C2=O)ccc1O | 12 | 1 | 21* | -1
CNC[C@@H]1Oc2ccc(NS(C)(=O)=O)cc2C(=O)N([C@H](C)CO)C[C@@H]1C | 0 | · | 1 | ·
COc1ccc(Cl)cc1C(=O)Nn1c(-c2cccs2)nc2ccccc2c1=O | · | 4 | 1 | 12*
CN1c2ccc(-c3cccc(F)c3)cc2[C@H]2[C@H](CCN2C(=O)c2cccc(F)c2)[C@@H]1CO | · | · | 1 | ·
Fc1ccc(-[n+]2nc(Nc3ccccc3)sc2-c2c3ccccc3cc3ccccc23)cc1 | -1 | -25 | 6 | -9
C=CCOc1cccc(C2C(C(=O)c3cc4ccccc4o3)=C(O)C(=O)N2c2cc(C)on2)c1 (configuration not stated) | 0 | 69* | 1 | -1
O=C(C[C@@H]1CC[C@@H](NC(=O)Nc2ccccc2F)[C@H](CO)O1)NCc1ccc(-c2ccccc2)cc1 | · | · | -1 | ·
O=C(N/N=C/c1cc(Br)c(Br)o1)c1ccc2c(c1)OCCO2 | 0 | -5 | 0 | -4
CN1c2ccc(-c3cccc(F)c3)cc2[C@H]2[C@H](CCN2C(=O)C2CCOCC2)[C@@H]1CO | 38 | · | 1 | ·
CCS(=O)(=O)Nc1ccc2c(c1)C(=O)N(C)C[C@@H](OC)[C@@H](C)CN(C(C)=O)[C@H](C)CO2 | 0 | · | -3 | ·
CC(=O)N1[C@@H]2Cn3c(ccc(-c4ccccc4)c3=O)[C@H]1[C@@H](C(=O)NCCCN1CCOCC1)[C@@H]2CO | · | · | 1 | ·
SMILES | Mtb BioA inh | Yp Topo-I inh | TcdB inh | FadD28 binding
CO[C@@H]1CN(C)C(=O)c2ccc(NS(=O)(=O)c3ccccc3Cl)cc2OC[C@H](C)NC[C@H]1C | 0 | · | 1 | ·
O=C(O)C(c1ccccc1)N1C(=O)/C(=C\c2ccc(-c3ccc(Br)cc3)o2)SC1=S (configuration not stated) | 18 | -11 | 2 | 27*
COC(=O)C(C(=O)OC)C(CC(=O)c1ccc(Br)cc1)c1ccccc1 (configuration not stated) | -1 | 33 | 14* | -3
C/C(=N/NC(=O)c1cc2ccccc2cc1O)C1C(=O)c2ccccc2C1=O | 0 | 4 | · | 37*
Cc1ccc(CNc2ccc(O)cc2)cc1 | 0 | -18 | · | 12*
Cc1cc(C(=O)Nc2cccc3c2O[C@@H](CN(C)S(=O)(=O)c2ccc(Cl)cc2)[C@H](C)CN([C@@H](C)CO)C3=O)n(C)n1 | · | · | 0 | ·
COC(=O)C1=C(c2ccc(-c3ccccc3)c(F)c2)C[C@@H]2CC[C@H]1N2C(=O)NCCO | -1 | 23 | 1 | -1
Cc1cccc(NC(=O)CCNS(=O)(=O)c2cccc3nonc23)c1C | · | 0 | 1 | -2
COc1ccc2c3c([nH]c2c1)[C@H](CO)N(Cc1ccc(Cl)cc1)CC31CCN(Cc2nccs2)CC1 | · | · | -1 | ·
Cc1ccc(C(=O)NN2C(=O)/C(=C/c3cccn3C)SC2=S)cc1 | -3 | 7 | 1 | 13*
O=C1CN(S(=O)(=O)c2ccccc2)C[C@H]2[C@@H](c3ccc(C4=CCCC4)cc3)[C@@H](CO)N12 | · | · | 1 | ·
COc1ccc2c3c([nH]c2c1)[C@@H](CO)N(C(=O)Cc1ccccc1)CC31CN(C)C1 | · | · | 1 | ·
Cc1ccc(CSc2nc3nc(C)cc(C)c3c(=O)[nH]2)cc1 | -1 | 17 | 13* | -1
CC(Cc1ccc(O)cc1)NCC(O)c1ccc(O)c(O)c1 (configuration not stated) | -1 | -6 | -7 | 8.2*
O=C(O)c1c(C(=O)O)c(-c2ccc(Br)cc2)n2c1CSC2 | 0 | 0 | 1 | 13*
Cn1c(-c2ccc([N+](=O)[O-])cc2)nc2ccccc21 | 0 | -11 | 1 | 1
O=C(O)c1ccc(-c2ccc(/C=N/Nc3ccc([N+](=O)[O-])cc3)o2)cc1 | · | -16 | 0 | 0
O=c1oc(-c2ccc(Br)cc2)nc2ccccc12 | 0 | 5 | 12* | -4
C[C@H](CO)N1C[C@H](C)[C@H](CN(C)C(=O)Nc2ccc(C(F)(F)F)cc2)Oc2ccc(NC(=O)CCC(F)(F)F)cc2CC1=O | 1 | · | · | ·
O=C(NCCn1cc(SCc2ccccc2)c2ccccc21)c1ccccc1F | 0 | 50* | 2 | 0
CCC(=O)Nc1ccc2c(c1)OC[C@@H](C)N(C(=O)NC(C)C)C[C@@H](C)[C@@H](OC)CN(C)C2=O | -2 | · | 18* | ·
C[C@@H]1CCCCO[C@@H](CN(C)S(=O)(=O)c2ccc(Cl)cc2)[C@H](C)CN([C@@H](C)CO)C(=O)c2cc(NC(=O)Nc3cccc4ccccc34)ccc2O1 | -3 | · | -1 | ·
CCOc1cc(/C=N/NC(=O)c2cccnc2)ccc1OCC(N)=O | · | 3 | 4 | -1
Cc1ccc(NCc2ccccc2O)cc1 | · | 9 | · | -1
O=C(OCC#CCSc1nnc(-c2ccc(Br)cc2)o1)c1cccs1 | · | -8 | -1 | -1
CC(=O)Oc1ccc2nc(/C=C/c3ccccc3)oc(=O)c2c1 | -4 | 4 | 12* | -1
Cc1ccc(CSCCNC(=O)c2ccc(NS(C)(=O)=O)cc2)cc1 | -2 | 7 | -1 | 15*
CCOc1ccc2c(C)nc(NC3=NC(C)(C)C=C(C)N3)nc2c1 | 3 | 27 | 11* | -3
CCOc1ccccc1-n1c(=S)sc2c(=O)n(-c3ccc(F)cc3)c(SCC(=O)O)nc21 | -1 | 4 | 20* | ·
CC(=O)c1ccc2c(c1)C1C=CCC1C(c1ccc(S(=O)(=O)N3CCOCC3)cc1)N2 (configuration not stated) | · | 1 | · | -5
